Test results from PubChem BioAssay AID588519 (ICCB-Longwood Screening Facility, Harvard Medical School, 2011).
Out of some 150,000 compounds screened, about 1,000 (0.67%) were called active. Cut-off read from the data, not from the text of the source: active = % elongation below about 90%; inactive = the rest, inconclusive results apart. Many of the other results were omitted from the sample, so actives are more common in it than they were.

Biological target: Genome polyprotein (Poliovirus type 1 (strain Mahoney)) (UniProt P03300)
Sequence (P03300 1749-2209 limits assumed): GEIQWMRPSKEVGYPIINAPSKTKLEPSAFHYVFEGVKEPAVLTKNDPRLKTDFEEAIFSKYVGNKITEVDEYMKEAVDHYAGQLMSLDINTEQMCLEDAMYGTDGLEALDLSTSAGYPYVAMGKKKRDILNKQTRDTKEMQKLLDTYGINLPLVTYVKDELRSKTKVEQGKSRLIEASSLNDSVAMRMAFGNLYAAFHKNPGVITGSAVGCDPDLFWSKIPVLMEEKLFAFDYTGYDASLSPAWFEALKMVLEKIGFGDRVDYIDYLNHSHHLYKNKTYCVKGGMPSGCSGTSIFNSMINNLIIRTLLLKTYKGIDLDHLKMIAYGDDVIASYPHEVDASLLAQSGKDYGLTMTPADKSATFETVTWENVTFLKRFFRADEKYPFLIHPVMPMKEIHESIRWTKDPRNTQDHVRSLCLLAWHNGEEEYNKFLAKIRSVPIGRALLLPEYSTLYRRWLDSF
Assay: poliovirus RdRp elongation inhibitors, primary screen, biochemical, fluorescence polarization, total intensity (AID 588519); for z-score: compound at 16.7 µg/mL
Details: poliovirus polymerase elongation, stronger effect = lower value; for % elongation: compound at 16.7 µg/mL; for z-score: measured here: FP z-score
[1] = measured here: total intensity read-out

| SMILES | % elongation | z-score | % elongation [1] |
| --- | --- | --- | --- |
| CSC(=S)Nc1ccc(C)cc1 | 100% (inactive) | 0.1 | 104% |
| Cc1nnc2ccc(-c3ccc(NS(=O)(=O)c4ccc5c(c4)OCCO5)cc3)nn12 | 99% (inactive) | -1.2 | 102% |
| Cc1cc(C)c(C(=O)COC(=O)c2ccc(N(C)C)cc2)c(C)c1 | 104% (inactive) | -0.3 | 97% |
| Cc1cc(NC(=O)c2ccccc2C)no1 | 103% (inactive) | 0.4 | 103% |
| O=C(CSc1nc2c(c(=O)[nH]1)CN(Cc1ccc3c(c1)OCO3)CC2)Nc1cc(F)ccc1F | 108% (inactive) | 0 | 107% |
| CCN(CC)c1nc(C#N)nc(OC)n1 | 87% (active) | -1.5 | 90% |
| O=C1Cc2ccccc2C(=O)N1Cc1ccccn1 | 85% (active) | -1.9 | 83% |
| COc1cc(OC)c(N(C)C(=O)c2ccc3c(=O)n4c(nc3c2)CCCCC4)cc1Cl | 105% (inactive) | 0.9 | 109% |
| Clc1nc(Nc2ccccc2)sc1/C=N/N1CCOCC1 | 149% (inactive) | 5.6 | 195% |
| O=C(CSc1nnc(-c2ccncc2)n1-c1ccccc1)Nc1ccccc1 | 100% (inactive) | -0.8 | 96% |
| O=c1[nH]c(CN2CCCC2c2ccc3c(c2)OCCO3)nc2cc(Cl)ccc12 (stereo not given) | 102% (inactive) | 0 | 104% |
| COc1cc(/C=N/NS(=O)(=O)c2cc(C)ccc2C)cc(OC)c1O | 104% (inactive) | 0.3 | 124% |
| COc1ccccc1C(=O)COC(=O)COc1ccc(C#N)cc1 | 108% (inactive) | 0.7 | 108% |
| O=C(Sc1ccc(Oc2ccc(SC(=O)c3ccco3)cc2)cc1)c1ccco1 | 44% (active) | -11.5 | 51% |
| Clc1nc2ccccc2c(N2CCCCC2)c1CNC1CC1 | 104% (inactive) | 0.8 | 105% |
| OC(c1nc2ccccc2[nH]1)C(O)C(O)C(O)c1nc2ccccc2[nH]1 (stereo not given) | 99% (inactive) | -0.6 | 104% |
| Cc1cc(=O)[nH]c(SC(C)C(=O)NC2CCCCC2)n1 (stereo not given) | 99% (inactive) | -0.4 | 103% |
| Cc1sc2nc(COC(=O)C(NC(=O)c3ccco3)C(C)C)[nH]c(=O)c2c1C (stereo not given) | 94% (inactive) | -1.2 | 219% |
| COc1nc(NCCO)nc(Nc2ccc(I)cc2C)n1 | 99% (inactive) | -1.2 | 94% |
| Cc1cccc(OCCCC(=O)Nc2sc3c(c2C(N)=O)CCC(C)C3)c1 (stereo not given) | 101% (inactive) | -0.6 | 102% |
| CC[N+](CC)=c1scc(-c2ccc(Cl)cc2)s1 | 102% (inactive) | -0.2 | 110% |
| CCOC(=O)c1sc(NC(=O)/C=C/c2ccc(Cl)cc2)cc1C | 102% (inactive) | 0.3 | 106% |
| Cc1c(C=Nc2ccc(S(=O)(=O)N(C)C)cc2)c(O)n(C)c(=O)c1C#N | 104% (inactive) | 0.1 | 114% |
| S=C(c1ccc(-c2ccc(Cl)cc2)o1)N1CCN(c2ccccc2)CC1 | 63% (active) | -4.2 | 70% |
| Cn1c(=O)c(=O)n(C)c2cc(NC(=O)c3ccccc3Br)ccc21 | 109% (inactive) | 1.1 | 113% |
